PubChem BioAssay (NCATS)
Results filed as inconclusive are left out. The source made the active and inactive calls. Calls follow the shape of the dose curve; as a rule, active = well fitted inhibition curve with a large enough effect; inconclusive = small, poorly fitted or top-dose-only effect; inactive = no such curve, though single readings can be large or run the other way.

These compounds were tested on Zika virus NS2B-NS3 protease (unlinked) (assay: Optimization of GU AMC qHTS for Zika virus inhibitors: Unlinked NS2B-NS3 protease assay (AID 1347151; also: nearly all actives have a fitted effect of over 80% in size;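 as to activity change, negative = inhibition: 0% = no-inhibitor control and -100% = no-enzyme control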)). Settings: recombinant ZIKV NS2B-NS3 protease, fluorogenic AMC substrate; series mostly up to 52.5 µM; activity change, negative = inhibition: at the top concentration.
Outline: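 Fluorescence gain (340/450 nm) over 15 min at room temperature, ~20% conversion, gave percent inhibition fitted to a 4-parameter Hill equation; enzyme was unlinked NS2B-NS3 (25 nM final), pH 8.0 Tris buffer.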
Potency is read from the fitted curve at half-maximal effect.

SMILES | activity change, negative = inhibition | Potency
CC(=O)[C@]1(O)Cc2c(O)c3c(c(O)c2[C@@H](O[C@H]2C[C@H](N)[C@H](O)[C@H](C)O2)C1)C(=O)c1ccccc1C3=O | 23.9% (inactive) | –
CCc1c(C)[nH]c2c1C(=O)C(CN1CCOCC1)CC2 (centres undefined) | 0.818% (inactive) | –
CC(=O)Oc1cc(C(C)C)c(OCCN(C)C)cc1C | 4.15% (inactive) | –
CCn1cc(C(=O)O)c(=O)c2cc3c(cc21)OCO3 | – | 23.8 µM (active)
C[N+](C)(C)CCCCCCCCCC[N+](C)(C)C | 337% (inactive) | –
Cc1ccc(S(=O)(=O)NC(=O)NN2CCCCCC2)cc1 | -1.91% (inactive) | –
CCCCNc1ccc(C(=O)OCCN(C)C)cc1 | -5.4% (inactive) | –
CCN(CC)CCCN(c1ccccc1)C1Cc2ccccc2C1 | 6.57% (inactive) | –
Cc1ccc(=O)n(-c2ccccc2)c1 | – | 26.7 µM (active)
Cc1cccc(C)c1NC(=O)C(C)N (centres undefined) | -0.607% (inactive) | –
CC(C)NCC(O)c1cc(O)cc(O)c1 (centres undefined) | -2.36% (inactive) | –
CN1CCN(CC(=O)N2c3ccccc3C(=O)Nc3cccnc32)CC1 | 1.67% (inactive) | –
OCCN1CCN(CC/C=C2/c3ccccc3Sc3ccc(C(F)(F)F)cc32)CC1 | 8.39% (inactive) | –
COc1ccc2c(c1OC)C(=O)O[C@@H]2[C@H]1c2c(cc3c(c2OC)OCO3)CCN1C | 7.47% (inactive) | –
O=C1CC2(CCCC2)CC(=O)N1CCCCN1CCN(c2ncccn2)CC1 | -5.52% (inactive) | –
OCCN1CCN(CCCN2c3ccccc3C=Cc3ccccc32)CC1 | -0.827% (inactive) | –
Cc1scc2c1N(C(=O)CN1CCN(C)CC1)c1ccccc1NC2=O | -4.13% (inactive) | –

SMILES | activity change, negative = inhibition | Potency
c1cnc(N2CCN(Cc3ccc4c(c3)OCO4)CC2)nc1 | 0.281% (inactive) | –
Fc1ccc(C(c2ccc(F)cc2)N2CCN(C/C=C/c3ccccc3)CC2)cc1 | 3.18% (inactive) | –
CCCCNc1c(C(=O)OCC)c(C)nc2c1cnn2CC | -13.2% (inactive) | –
C[N+](C)(C)CCOC(=O)CCC(=O)OCC[N+](C)(C)C | 5.59% (inactive) | –
C#CCN(C)CCCOc1ccc(Cl)cc1Cl | 1.41% (inactive) | –
CNCCCN1c2ccccc2CCc2ccccc21 | 14.7% (inactive) | –
CSc1ccc(C(=O)c2[nH]c(=O)[nH]c2C)cc1 | -5.31% (inactive) | –
COC(=O)[C@@H](N)Cc1ccc(O)c(O)c1 | 65.5% (inactive) | –
CCN(CC)CCOCCOC(=O)C1(c2ccccc2)CCCC1 | 4.65% (inactive) | –
CCO/C([O-])=N/c1c[n+](N2CCOCC2)no1 | -0.0696% (inactive) | –
O=C(O)CN(CCOCCOCCN(CC(=O)O)CC(=O)O)CC(=O)O | 7.02% (inactive) | –
CCNC(=O)N1CCN(CCCC(c2ccc(F)cc2)c2ccc(F)cc2)CC1 | 8.92% (inactive) | –
COCC(=O)O[C@]1(CCN(C)CCCc2nc3ccccc3[nH]2)CCc2cc(F)ccc2[C@@H]1C(C)C | 27.2% (inactive) | –
CN(C)C/C=C(/c1ccc(Br)cc1)c1cccnc1 | -7.66% (inactive) | –
CCc1cccc(N(C)C(N)=Nc2cccc3ccccc23)c1 | 2.71% (inactive) | –
COc1ccc(CN(CCN(C)C)c2ccccn2)cc1 | 1.95% (inactive) | –
CN(C)CCCN1c2ccccc2Sc2ccc(C(F)(F)F)cc21 | 10.8% (inactive) | –
